Assay results as given in PubChem BioAssay (EPA / NIEHS).
Records with an inconclusive call do not appear. Active and inactive are the calls of the source. The calls were made as follows: active = hit-call score of the fitted dose curve at least 0.9, where 1 is the maximum; inconclusive = response in the unintended direction; inactive = score below 0.9.

Test: ACEA_ER_AUC_viability: ACEA Biosciences xCELLigence Real-Time Cell Analysis on Estrogen Receptor Agonism for Viability (AID 2283782);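 also: continuous compound exposure with impedance area under curve over 80 h; hit means loss of impedance signal meaning reduced cell growth or viability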
Summary of the method: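 T47D cells preconditioned in phenol red-free RPMI with charcoal-stripped FBS, then dosed with 8-point 1:4 series from 100 uM (up to 0.5% DMSO). Impedance monitored up to ~80 h; area-under-curve loss versus DMSO taken as viability.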

Question: For `CC(=O)C(=O)O`, which AC50 is on record?
Answer: 78 µM (active)

Question: With `OCC(CO)(CO)COCC(CO)(CO)CO` as the compound, how does the outcome read?
Answer: inactive

Question: With `COc1cc(C=O)ccc1OC(=O)C(C)C` as the compound, how does the outcome read?
Answer: inactive

Question: Which outcome does the source give for `Cc1cccc(C)c1[N+](=O)[O-]` here?
Answer: inactive

Question: For `CCCCCCCCCCCCCCCC(=O)O`, which AC50 is on record?
Answer: 84.3 µM (active)

Question: For `Clc1cccc(Cl)n1`, which outcome is on record?
Answer: inactive

Question: For `O=c1oc(=O)c2cc3c(=O)oc(=O)c3cc12`, which outcome is on record?
Answer: inactive

Question: Which AC50 does the source give for `O=C1CCCCCCCCCCOCCCCO1` here?
Answer: 55.4 µM (active)

Question: With `CC(C)[C@H]1CC[C@@H](C)CC1=O` as the compound, how does the outcome read?
Answer: inactive

Question: With `CCC(=O)OCCC(C)CCC=C(C)C` (configuration not stated) as the compound, how does the AC50 read?
Answer: 78.6 µM (active)

Question: For `CCCC/C=C\CCCCCCCCCC=O`, which AC50 is on record?
Answer: 91.2 µM (active)

Question: With `CC1CCC2CC1C2(C)C` (configuration not stated) as the compound, how does the outcome read?
Answer: inactive

Question: For `C=C(C)[C@@H]1CCC2=CC(=O)C[C@@H](C)[C@]2(C)C1`, which AC50 is on record?
Answer: 80.7 µM (active)

Question: With `Nc1nc2ccc([N+](=O)[O-])cc2s1` as the compound, how does the AC50 read?
Answer: 50 µM (active)

Question: Which outcome does the source give for `CC(C)[C@@H]1CC[C@@H](C)CC1=O` here?
Answer: inactive

Question: For `Clc1nc(C(Cl)(Cl)Cl)c(Cl)c(Cl)c1Cl`, which AC50 is on record?
Answer: 24.1 µM (active)

Question: With `CC1(C)[C@@H]2CC[C@@]1(C)[C@H](O)C2` as the compound, how does the outcome read?
Answer: inactive

Question: For `OCCN1CCNCC1`, which outcome is on record?
Answer: inactive

Question: For `CC1CC(OC(=O)c2ccccc2O)CC(C)(C)C1` (configuration not stated), which AC50 is on record?
Answer: 78.4 µM (active)

Question: For `CCC(=O)/C=C/C1C(C)=CCCC1(C)C` (configuration not stated), which outcome is on record?
Answer: inactive

Question: For `Nc1cc(N)cc(C(=O)O)c1`, which outcome is on record?
Answer: inactive

Question: For `CO[Si](C)(OC)c1ccccc1`, which outcome is on record?
Answer: inactive

Question: With `c1ccc(CCCc2ccccn2)cc1` as the compound, how does the outcome read?
Answer: inactive

Question: Which AC50 does the source give for `O=S(=O)(O)NC1CCCCC1` here?
Answer: 50 µM (active)

Question: Which outcome does the source give for `NCCOCCO` here?
Answer: inactive

Question: With `CCO[Si](CCCS)(OCC)OCC` as the compound, how does the outcome read?
Answer: inactive

Question: For `CCCCCCCCCC=O`, which outcome is on record?
Answer: inactive

Question: For `CCCCCCCCCCCCCCCCCC(=O)OCC(CC)CCCC` (configuration not stated), which outcome is on record?
Answer: inactive

Question: With `CC(C)(C)NC(N)=O` as the compound, how does the outcome read?
Answer: inactive

Question: With `CN(C)CCOCCN(C)C` as the compound, how does the outcome read?
Answer: inactive

Question: Which outcome does the source give for `[Ca+2]` here?
Answer: inactive

Question: Which AC50 does the source give for `CCCCCC(=O)OCCc1ccccc1` here?
Answer: 78.9 µM (active)
